# Screening data deposited in PubChem BioAssay by National Center for Advancing Translational Sciences (NCATS).
# A selection: hits, their analogues and other compounds. The true share with any hit is near 11%.
# ALDH1A1 block: qHTS Assay for Inhibitors of Aldehyde Dehydrogenase 1 (ALDH1A1) | Aldehyde dehydrogenase 1A1 (Homo sapiens), P00352 | Purified ALDH1A1, NADH fluorescence, propionaldehyde substrate | Potency, µM (highest dose often 75.3 µM), inactives show top-dose activity, negative = inhibition, actives largely listed as inhibitors | actives 7.3% (n = 220,000) | AID 1030, 2008;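 note: potency is the fitted concentration of half-maximal effect; plate controls were no enzyme wells and a reference inhibitor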
# Target sequence (P00352 whole entry, looked up): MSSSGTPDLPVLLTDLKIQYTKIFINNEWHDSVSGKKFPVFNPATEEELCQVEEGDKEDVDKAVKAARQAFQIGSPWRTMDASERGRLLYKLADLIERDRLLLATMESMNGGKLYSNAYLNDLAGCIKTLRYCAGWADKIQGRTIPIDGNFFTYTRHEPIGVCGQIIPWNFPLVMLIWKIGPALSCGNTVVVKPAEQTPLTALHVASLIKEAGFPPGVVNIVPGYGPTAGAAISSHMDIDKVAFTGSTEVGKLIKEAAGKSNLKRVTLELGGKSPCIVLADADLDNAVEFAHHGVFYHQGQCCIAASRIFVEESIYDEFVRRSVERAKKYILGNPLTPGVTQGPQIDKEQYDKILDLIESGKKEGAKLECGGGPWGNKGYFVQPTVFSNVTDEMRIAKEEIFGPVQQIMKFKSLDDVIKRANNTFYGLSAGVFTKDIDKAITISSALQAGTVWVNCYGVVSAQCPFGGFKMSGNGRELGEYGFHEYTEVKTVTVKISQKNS
# HPGD inh: qHTS Assay for Inhibitors of HPGD (15-Hydroxyprostaglandin Dehydrogenase). Potency, µM, without a hit: at the top dose activity change, negative = inhibition, actives largely listed as inhibitors. actives 4.3% (n = 150,000). AID 894, 2007. purified HPGD, NADH fluorescence kinetic, PGE2 substrate; note: potency is the fitted concentration of half-maximal effect
#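 20 nM HPGD preincubated 15 min at room temperature with compound in 50 mM Tris-HCl pH 8, 0.01% Tween 20. Started with 1 mM NAD+ and 30 uM prostaglandin E2; NADH fluorescence (360/450 nm) read 5 times over 30-s intervals, last minus first.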
# JMJD2E inh: qHTS Assay for Inhibitors of Human Jumonji Domain Containing 2E (JMJD2E); AID 2147, 2009; actives 1.6% (n = 230,000); Lysine-specific demethylase 4E (Homo sapiens), B2RXH2; Potency, µM (titrated, usually from 57.1 µM), inactives show top-dose activity change, negative = inhibition, most hits filed as inhibitors; JMJD2E catalytic domain, FDH-coupled NADH fluorescence (FDH is formaldehyde dehydrogenase);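 note: potency is the fitted concentration of half-maximal effect; 0% = wells with enzyme and -100% = buffer wells without enzyme; nearly all actives have a fitted effect of over 50% in size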
# PNC assembly inh: High Content Assay for Compounds that inhibit the Assembly of the Perinucleolar Compartment. PC3M PTB-GFP, PNC prevalence imaging, 16 h; hits give low values. activity change (PNC), negative = inhibition, % at 10 µM. actives 3.1% (n = 140,000);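 active = readout at or below -70, meaning at least 70% loss of cells showing the perinucleolar compartment, a nuclear body marking cancer cells; inconclusive = readout between -30 and a set limit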;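 note: plate controls were DMSO wells for no effect and camptothecin positive control wells for full effect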
#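 PC3M cells stably expressing PTB-GFP, 750–1000 cells/well, treated 16 h at 37 °C with compound (23 nl of library stock), in duplicate. After paraformaldehyde fixation and Hoechst stain, imaged at 20x; PNC prevalence scored by image analysis.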
# Numbers without * were called inactive; ? = inconclusive; . = no result given; ! = not confirmed by another sample; [ ] = remark or other dose. Unless noted, calls come from the whole dose curve; as a rule, active = well fitted inhibition curve with a large enough effect (not every such curve was filed as active); inconclusive = small, poorly fitted or top-dose-only effect, or another doubt; inactive = no such curve, though single readings can be large or run the other way. Unless noted, % is set by controls: 0 for no effect and ±100 for the full control effect.
SMILES,ALDH1A1 block,HPGD inh,JMJD2E inh,PNC assembly inh
O=C(NCC1CC1)c1ccc(Oc2cc(Cl)cc(Cl)c2)o1,?,.,1%,.
COC(=O)[C@H](CC(C)C)NC(=O)Nc1ccccc1F,.,.,9%,.
O=[N+]([O-])c1cccc(-c2nc(N3CCOCC3)c3ccccc3n2)c1,7.9µM*,.,5%,.
O=C(NCCCCc1ccccc1)C1CC(c2ccccc2C(F)(F)F)=NO1 (stereo unspecified),.,.,1%,.
CN1CCC2(CC1)N=C(c1ccc(F)cc1)C(=S)N2C(=O)c1ccc(C(C)(C)C)cc1,18µM*,.,?,20
CCOc1ccc(C(=O)N/N=C/c2ccccc2[N+](=O)[O-])cc1,-16%,-7%,-24%,-15
Cc1ccc(C(=O)NC(=S)NNC(=O)COc2ccccc2C)cc1,11µM*,.,17%,.
COc1ccc(C(O)c2nc3ccccc3n2C(C)C)cc1 (stereo unspecified),.,.,18%,.
COc1ccc(C(=O)N2CCC3(CCN(Cc4ccncc4)CC3)CC2)cc1,-3%,-4%,.,.
O=C(NC(=S)Nc1ccc(Oc2ccc(Cl)cc2)cc1)c1ccccc1,8.9µM*,-16%,-1%,53
O=C(Cn1nc(C(=O)O)c2ccccc2c1=O)Nc1ccc2c(c1)C(=O)c1ccccc1C2=O,?,.,-5%,.
O=c1cc(-c2ccc(O)cc2)oc2cc(OC3OC(CO)C(O)C(O)[C@H]3O[C@@H]3OC[C@@](O)(CO)C3O)cc(O)c12 (stereo partly specified),-6%,-24%,?,.
CCCC(=O)OCC(=O)Nc1ccc2c(c1)OCO2,?,.,-7%,.
CCOc1ccc2sc(NS(=O)(=O)c3ccc(OC)c(OC)c3)nc2c1,?,16µM*,-1%,36
C=CCn1c(SCC(=O)c2cccs2)nnc1-c1cccc(OC)c1,?,20µM*,1%,13
CCOC(=O)/C(=C/c1ccco1)NC(=O)c1ccc(Br)o1,?,.,6%,.
O=C1N=C(O)CN1/N=C\c1ccc(-c2ccc([N+](=O)[O-])cc2)o1,-1%,-24%,14%,.
Cc1cc2ncn(CC(=O)O)c2cc1C,1%[13.5 µM],-10%,.,.
COc1ccc(-n2nc3c(c2NC(=O)c2ccc(S(=O)(=O)N4CCOCC4)cc2)CS(=O)(=O)C3)cc1,?,.,-9%,.
Cc1ccc2[nH]c3c(NCCN4CCOCC4)ncnc3c2c1,-8%,-15%,?,-84*
Oc1ccc(CNCc2ccccc2)c2cccnc12,17%[13.5 µM],-3%,.,.
[O-]/[N+](=C/c1ccc(F)cc1)c1ccccc1,?,-16%,-10%,12
COc1ccc(N=C2S/C(=C\c3cc(C)n(C)c3C)C(=O)N2C)cc1,?,-6%,-12%,16
CCN(CC)C(=O)c1c(NC(=O)c2ccccc2)sc(C)c1C,0%,-11%,2%,-8
CCC(C)NC(=O)[C@H](CSCc1ccccc1)N1Cc2ccccc2C1=O (stereo partly specified),-5%,-7%,4%,-82*
SMILES,ALDH1A1 block,HPGD inh,JMJD2E inh,PNC assembly inh
O=c1c2ccccc2[nH]c(=S)n1Cc1ccc2c(c1)OCO2,4%,.,4%,.
Cc1c(C(=O)Nc2ccccc2)cn2c(nc3ccccc32)c1C#N,?,-16%,?,-80*
Cc1ccc(NC(=O)Cn2c(O)c(N=NC(=O)c3ccncc3)c3ccccc32)cc1,4.5µM*,.,-7%,.
CC(=O)OCOC(c1ccc2ccccc2c1)P(=O)(OCOC(C)=O)OCOC(C)=O (stereo unspecified),2%,.,.,.
CN(C)c1ccc(C(CC(=O)O)NC(=O)c2ccc(Cl)cc2)cc1 (stereo unspecified),18µM*,-11%,-26%,-2
Cc1cc(-c2n[nH]c(=S)n2/N=C/c2cccc(O)c2)n[nH]1,1%,.,13%,.
COc1ccc(N(CC(=O)O)S(=O)(=O)c2ccc(C)cc2)cc1Cl,5%,.,-10%,.
O=c1c(O[C@@H]2O[C@H](CO)[C@H](O)[C@H](O)[C@H]2O)c(-c2ccc(O)c(O)c2)oc2cc(O)cc(O)c12,.,.,1.8µM*,.
COc1c(/C=N/Nc2ccc(C(=O)O)cc2)c(CCN(C)C(C)=O)cc2c1OCO2,.,.,-26%,.
COCCCNC(=O)/C=C/c1c(Cl)cccc1Cl,-7%,16µM*,2%,42
Oc1c(Cl)cc(Cl)c2c1NCCC2,5µM*,-10%,?,17
Cc1ccc(/C=N/NS(=O)(=O)c2ccc([N+](=O)[O-])cc2)o1,-3%,-3%,12%,-2
O=c1onc2n1-c1cc(Br)ccc1OC2,-5%,5%,0%,.
c1ccc(Cn2cc(CN3CCCCO3)c(-c3ccc4c(c3)OCO4)n2)cc1,32µM*,.,-13%,.
Nc1nc(Nc2ccccc2)nc2c1ncn2[C@@H]1O[C@@H](CO)[C@H](O)[C@H]1O,-10%,-6%,-13%,.
CC(C)[C@H](NC(=O)NC1CCCC1)C(=O)O,18%,-2%,8%,21
O=S(=O)(c1ccc(C2=CSC3=NCCN23)cc1)N1CCOCC1,16µM*,?,?,-8
CC1CCN(c2nncc3ccccc23)CC1,-3%,-5%,13%,-93*
COc1cc2c(cc1NC(=O)C(C)OC(=O)C1CC(=O)N(Cc3ccco3)C1)oc1ccccc12 (stereo unspecified),-10%,28µM*,-6%,38
CC(C)C(c1nnnn1C1CCCCC1)N1CCc2ccccc2C1 (stereo unspecified),25µM*,-12%,-4%,9
Cc1ccc(S(=O)(=O)CC(=O)N2CCCC2)cc1,2%,-14%,-3%,-100*
Cc1ccc2c(c1)nnn2C1CCN(C(=O)C2CCCCC2)CC1,7.9µM*,-5%,7%,?
N[C@@H](Cc1cccc([N+](=O)[O-])c1)C(=O)O,-9%[13.5 µM],-6%,.,.
CC(=O)N1CCC(N(CCN2CCOCC2)C(=S)Nc2ccccc2C)CC1,7%,-3%,11%,-112*
CC1CCCC2(C1)NC(=S)c1c(sc3c1CCCC3)N2 (stereo unspecified),3.5µM*,4.5µM*,-7%,?
